TDP43 rescue – inhibitors of TDP-43 toxicity in yeast | AID 652104 | TDP-43 expressing yeast growth rescue, BacTiter-Glo, 24 h | 410,000 tested, 1.8% active | Potency, µM (series often up to 46.1 µM), without a hit: top-dose growth rescue (activation), actives largely listed as activators; also: % of control where 0% means no effect; nearly all actives have a fitted effect of over 50% in size
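Galactose-induced TDP-43 yeast, OD600=0.02, compound pinned; 24 hr, 30 deg C; BacTiter-Glo luminescence for growth. Inhibitors of TDP-43 toxicity read as activators.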
FUS suppressor – FUS proteinopathy suppression in yeast; S. cerevisiae FUS-expressing, growth rescue, OD600, 24 h; Potency, µM (highest dose often 76.6 µM), usual class: activators; 390,000 tested, 0.24% active; AID 1347120;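 also: plate controls were DMSO vehicle for no effect and reference control for full effect; nearly all actives have a fitted effect of over 55% in size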
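Read-out: OD at 600 nm after 24hr at 30C, reporting rescue of FUS-induced yeast toxicity. Cells at OD 0.005 in galactose (2%) minimal medium; compounds tested in a dilution series; CP55940 titration from 92uM final as control.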
Mito fusion act – inhibitors of mitochondrial division or activators of mitochondrial fusion; 320,000 tested, 0.23% active; S. cerevisiae fusion-defective mutant growth rescue, CellTiterGlo 48 h; Potency, µM (highest dose often 46.1 µM), without a hit: at the top dose growth rescue (activation), actives largely listed as activators; also: % of control where 0% means no effect; nearly all actives have a fitted effect of over 45% in size
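Compounds are tested for their ability to restore growth of mitochondrial fusion-defective yeast strains at non-permissive 37C in YPEG medium over 48 hours. Viability is quantified by luciferase luminescence.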
Abeta yeast res – compounds reversing amyloid beta toxicity in yeast; 410,000 tested, 0.063% active; yeast expressing A-beta42, growth rescue, OD600, 48 h; response scale: 0% DMSO, 100% iron-clioquinol control; Potency, µM (highest dose often 46.1 µM), most hits filed as activators; also: nearly all actives have a fitted effect of over 55% in size
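Yeast A-beta toxicity model in growth medium with pinned compounds, 48 h at 30 C; growth read as absorbance at 600 nm. Normalized to FeCl3/clioquinol equimolar mix (positive) and DMSO (negative).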
aSyn yeast inh – alpha-synuclein toxicity inhibition in yeast. Yeast expressing alpha-synuclein, growth rescue, BacTiter-Glo, 24 h. Potency, µM (series often up to 46.1 µM), for inactives: top-dose growth rescue (activation), actives largely listed as activators. 370,000 tested, 0.14% active; also: % of control where 0% means no effect; nearly all actives have a fitted effect of over 65% in size
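Galactose-induced alpha-syn yeast (OD600=0.02, raffinose-pregrown) + pinned cpd, 24 hr, 30 deg C; growth by BacTiter-Glo luminescence. Growth restoration scores as activation.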
* = called active by the depositor. Rows were chosen to be rich in hits. Some 2.2% of all compounds tested hit in one or more screens of this group. Calls follow the shape of the dose curve; as a rule, active = well fitted curve in the direction sought with a large enough effect; inconclusive = small, poorly fitted or top-dose-only effect, or another doubt; inactive = no such curve, though single readings can be large; an effect the other way counts as inactive or inconclusive. Potency is read from the fitted curve at half-maximal effect.

What do the screens show for `CCn1c(SCC(=O)N2CCCC2)nc2c(c1=O)SC(C)C2` (stereo not drawn)?
TDP43 rescue: 0%; FUS suppressor: inactive; Mito fusion act: -4%; Abeta yeast res: inactive; aSyn yeast inh: 1%

Results for COCCNC(=O)CN1C(=O)/C(=C/c2ccccc2)Oc2ccc(C(C)(C)C)cc21 ?
TDP43 rescue: 15%; FUS suppressor: inactive; Mito fusion act: 20µM*; Abeta yeast res: inactive; aSyn yeast inh: 2%

What do the screens show for `CSc1ncccc1C(=O)NC1CCN(Cc2ccccc2)CC1`?
TDP43 rescue: -9%; FUS suppressor: inactive; Mito fusion act: 2%; Abeta yeast res: inactive; aSyn yeast inh: -11%

Results for C[C@@H]1Cn2cnc(C(=O)N[C@@H](C)C(=O)OC(C)(C)C)c2C(=O)N1 ?
TDP43 rescue: 0%; FUS suppressor: inactive; Abeta yeast res: inactive; aSyn yeast inh: 1%

How did COc1ccc(CN2C(=O)C(CC(=O)NC3CCCCC3)CC(C(=O)N(C)C)=C2C)cc1 (stereo not drawn) do in these assays?
TDP43 rescue: -4%; FUS suppressor: inactive; Abeta yeast res: inactive; aSyn yeast inh: 3.5µM*

How did CC(=O)Nc1cc(-c2ccccc2N(C)C)cn2c(-c3cccc(C(F)(F)F)c3)cnc12 do in these assays?
TDP43 rescue: 25µM*; FUS suppressor: 32µM*; Abeta yeast res: inactive; aSyn yeast inh: inconclusive

What do the screens show for `Cc1cccc(Cn2nnc3c(=O)[nH]c(C4CCCN(C(=O)c5ccc(C(C)(C)C)cc5)C4)nc32)c1` (stereo not drawn)?
TDP43 rescue: 12%; FUS suppressor: 22µM*; Abeta yeast res: inactive

How did Clc1ccc(OCc2nn3c(C4CCCCC4)nnc3s2)cc1 do in these assays?
TDP43 rescue: 20µM*; FUS suppressor: inconclusive; Mito fusion act: -7%; Abeta yeast res: inactive; aSyn yeast inh: 25%

What do the screens show for `CCOC(=O)Cc1ccc(Nc2nc(NCCOC)nc3ccsc23)cc1`?
TDP43 rescue: 24%; FUS suppressor: inactive; Abeta yeast res: inactive; aSyn yeast inh: 0%

How did O=C(Cn1ncc(Cl)c(Cl)c1=O)c1ccc2c(c1)OCCO2 do in these assays?
TDP43 rescue: 22µM*; Abeta yeast res: inactive; aSyn yeast inh: inconclusive

How did CCOc1ccc2nc(N3C(=O)/C(=C/c4ccc(Cl)cc4)NC3=S)sc2c1 do in these assays?
TDP43 rescue: 0%; FUS suppressor: inactive; Mito fusion act: -3%; Abeta yeast res: inactive; aSyn yeast inh: -5%

What do the screens show for `COc1ccccc1CNC(=O)CCC(=O)n1ncc2cc(C)ccc21`?
TDP43 rescue: 0%; FUS suppressor: inactive; Mito fusion act: -2%; Abeta yeast res: inactive; aSyn yeast inh: 2%

How did O=C1C=C(c2ccc(-c3ccccc3)cc2)C[C@@H](c2ccc3c(c2)OCO3)C1 do in these assays?
TDP43 rescue: 12%; FUS suppressor: inactive; Mito fusion act: -8%; Abeta yeast res: inactive; aSyn yeast inh: 1%

What do the screens show for `CC1CCN(C(=O)C2CCN(S(=O)(=O)c3cc(Cl)ccc3Cl)CC2)CC1`?
TDP43 rescue: 13µM*; FUS suppressor: inactive; Mito fusion act: 2%; Abeta yeast res: inconclusive; aSyn yeast inh: 3%

Results for O=C(CCc1ccccc1)NNc1cc(N2CCCCC2)nc(N2CCCCC2)n1 ?
TDP43 rescue: 3.2µM*; FUS suppressor: inactive; Mito fusion act: -10%; Abeta yeast res: inactive; aSyn yeast inh: -1%

How did O=[N+]([O-])c1cc(-c2ccc(/C=N/n3cnnc3)o2)ccc1Cl do in these assays?
TDP43 rescue: inconclusive; FUS suppressor: inactive; Mito fusion act: -6%; Abeta yeast res: inactive; aSyn yeast inh: 6%

How did CCc1cc(-c2onc(C)c2-c2cscn2)c(O)cc1OC do in these assays?
TDP43 rescue: 18µM*; FUS suppressor: inactive; Mito fusion act: -9%; Abeta yeast res: inactive; aSyn yeast inh: inconclusive

How did COc1ccc2cc3cc(C(=O)Nc4ccccc4C)oc3nc2c1 do in these assays?
TDP43 rescue: -4%; FUS suppressor: inactive; Abeta yeast res: inactive

Results for c1ccc(-c2ncnc3ccccc23)cc1 ?
TDP43 rescue: 13µM*; Abeta yeast res: inactive; aSyn yeast inh: -3%

How did CS(=O)(=O)c1nc(S(=O)(=O)c2ccc(Cl)cc2)c(NCCCN2CCCC2=O)s1 do in these assays?
TDP43 rescue: -1%; FUS suppressor: inactive; Mito fusion act: 1%; Abeta yeast res: inactive; aSyn yeast inh: 4%

What do the screens show for `COc1ccc(-c2cc(NC=O)c3ncc(-c4ccc(C(C)=O)cc4)n3c2)cn1`?
TDP43 rescue: 24%; FUS suppressor: inconclusive; Abeta yeast res: inactive; aSyn yeast inh: 0%

Results for CCOc1ccc(N(CC(=O)NCCSCc2ccc(Cl)cc2)S(C)(=O)=O)cc1 ?
TDP43 rescue: 8%; FUS suppressor: inactive; Mito fusion act: 2%; Abeta yeast res: inactive; aSyn yeast inh: -15%

What do the screens show for `Cc1ccsc1/C=N/Nc1ccc(C(=O)O)cc1`?
TDP43 rescue: inconclusive; FUS suppressor: inactive; Mito fusion act: 7%; Abeta yeast res: inactive; aSyn yeast inh: -2%

Results for COc1ccc(-c2cc3c(c4c2ccn4C)C2CCC3C2)cc1 (stereo not drawn) ?
TDP43 rescue: 35µM*; FUS suppressor: inactive; Abeta yeast res: inactive; aSyn yeast inh: -7%

Results for CCc1c(-c2ccccc2)ncn1Cc1cccc(-c2ccccc2)c1 ?
TDP43 rescue: 13%; FUS suppressor: inactive; Abeta yeast res: inactive; aSyn yeast inh: -32%

Results for O=C(O)c1cccc(-n2cc(-c3cccc(C(F)(F)F)c3)cn2)c1 ?
TDP43 rescue: 13%; FUS suppressor: inactive; Mito fusion act: 16µM*; Abeta yeast res: inactive; aSyn yeast inh: 22%

What do the screens show for `CN1/C(=C\C(=O)COC(=O)c2ccccc2O)C(C)(C)c2ccccc21`?
TDP43 rescue: -19%; FUS suppressor: inactive; Mito fusion act: 3%; Abeta yeast res: inactive; aSyn yeast inh: -27%

How did CC1CN(S(=O)(=O)c2ccc(C(=O)Nc3nnc(-c4ccc5c(c4)CCCC5)o3)cc2)CC(C)O1 (stereo not drawn) do in these assays?
TDP43 rescue: 21%; FUS suppressor: inactive; Mito fusion act: 0%; Abeta yeast res: inactive; aSyn yeast inh: 1%

What do the screens show for `COC(=O)c1ccc(OCC2c3cc(OC)c(OC)cc3CCN2C(=O)c2ccc(OC)cc2)cc1` (stereo not drawn)?
TDP43 rescue: 35µM*; FUS suppressor: inconclusive; Abeta yeast res: inactive; aSyn yeast inh: 12%

Results for O=C(NCc1ccccc1F)c1ccncc1 ?
TDP43 rescue: -14%; FUS suppressor: inactive; Mito fusion act: 1%; Abeta yeast res: inactive; aSyn yeast inh: 2%

How did O=C(Oc1c(Cl)cc(Cl)c2cccnc12)c1cccs1 do in these assays?
TDP43 rescue: inconclusive; FUS suppressor: inactive; Mito fusion act: -1%; Abeta yeast res: inactive; aSyn yeast inh: 13%

How did c1ccc(-c2noc(CSc3nnnn3C3CCCCC3)n2)cc1 do in these assays?
TDP43 rescue: 13µM*; FUS suppressor: inactive; Mito fusion act: -2%; Abeta yeast res: inactive; aSyn yeast inh: 3%

What do the screens show for `COc1ccc(CNC(=S)Nc2ccccc2)cc1Cl`?
TDP43 rescue: 17%; FUS suppressor: inactive; Mito fusion act: -31%; Abeta yeast res: inconclusive; aSyn yeast inh: 6%

Results for O=C(/C=C/c1ccc2c(c1)OCCCO2)c1ccccc1O ?
TDP43 rescue: 13µM*; Mito fusion act: 2%; Abeta yeast res: inactive; aSyn yeast inh: -37%

What do the screens show for `CC(C)Oc1cc(F)ccc1-c1cc(C(=O)NCC2CCCCC2)[nH]n1`?
TDP43 rescue: 18µM*; FUS suppressor: inconclusive; Abeta yeast res: inactive; aSyn yeast inh: -22%

Bioassay records as filed in PubChem BioAssay.
